The values below come from PubChem BioAssay (Tox21).

Values without a mark were called inactive. Results filed as inconclusive are left out. The source made the active and inactive calls. Unless noted, the call rests on the fitted dose curve.

Assay [1] is described as follows: Nuclear factor erythroid 2-related factor 2/antioxidant responsive element (Nrf2/ARE) small molecule agonists: qHTS cell viability counter screen in human keratinocytes (AID 1919968; active means well fitted curve in the direction sought with a large enough effect in the repeat runs; an effect the other way counts as inactive or inconclusive; further: nearly all actives have a fitted effect of over 55% in size; further: potency means the concentration at half of the fitted maximal effect). A digest of the protocol:
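Viability counter-screen: KeratinoSens reporter cells, DMSO-delivered compounds, 23 h at 37 C, CellTiter-Fluor fluorescence.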

Assay [2] can be described thus: Nuclear factor erythroid 2-related factor 2/antioxidant responsive element (Nrf2/ARE) small molecule agonists: luciferase reporter gene qHTS assay in human keratinocytes (AID 1919969; further: nearly all actives have a fitted effect of over 35% in size; further: potency means the concentration at half of the fitted maximal effect). (In general: Reporter assays use an easily measured gene product as a stand-in for the process of interest.)
The target of assay [3] is Gonadotropin-releasing hormone receptor (Homo sapiens) (UniProt P30968). Description: Human gonadotropin-releasing hormone receptor (GnRHR) small molecule agonists, calcium flux assay in GnRHR-HEK293 cells (AID 1920063). Further: nearly all actives have a fitted effect of over 35% in size. The procedure, abridged: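 Tox21-format agonist screen using human GnRHR-expressing HEK293 cells and a fluorescent calcium dye; kinetic 3-min fluorescence reading after compound addition, 15-point concentration series run in triplicate.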
(Calcium flux is commonly read through the fluorescence of an indicator in the cells.)

The target of assay [4] is KiSS-1 receptor (Homo sapiens) (UniProt Q969F8). Nature of the assay: Human kisspeptin (KISS1R) small molecule agonists, calcium flux assay in KISS1R-HEK293 cells (AID 1920064; active means well fitted curve in the direction sought with a large enough effect in the repeat runs; an effect the other way counts as inactive or inconclusive). The procedure, abridged:
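Intracellular calcium mobilization in KISS1R-HEK293 cells was recorded by fluorescence (Ex/Em 480/540) for 3 min following compound addition to cells pre-loaded 1 h with calcium dye.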

Assay [5] can be described thus: G protein-coupled receptor (GPCR) small molecule agonists, calcium flux assay: HEK293 wild type cell line counter screen (AID 1920065). A digest of the protocol:
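In this agonist-mode screen, ATP is the positive control and DMSO the vehicle. Cells grow 18 h before a 1 h dye incubation at 37 C; signal is taken at Ex/Em 480/540 over 3 min.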

Assay [6] can be described thus: p53 small molecule agonists, cell-based qHTS assay with human liver microsomes (AID 1963577).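 Further: p53 response element beta-lactamase reporter cells with liver microsomes plus NADPH.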 A digest of the protocol:
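16 h, 37 C exposure of p53RE-bla cells to compounds with human liver microsomes and NADPH (0.5 mg/mL final each); detection via LiveBLAzer mixture, 2 h dark at room temperature.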

A short description of assay [7]: p53 small molecule agonists, cell-based qHTS assay with rat liver microsomes (AID 1963578). The procedure, abridged: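 With rat liver microsomes and NADPH present (0.5 mg/mL final each), p53RE-bla cells are treated with compound for 16 h at 37 C. LiveBLAzer detection mixture is then applied for 2 h at room temperature in the dark.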
(qHTS replaces the single test concentration by a dilution series.)

Assay [8] in a line: p53 small molecule agonists, cell-based qHTS assay with human liver microsomes: qHTS cell viability counter screen (AID 1963579). Further: nearly all actives have a fitted effect of over 45% in size. The procedure, abridged:
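In this multiplexed counter screen, the reporter plates were subsequently treated with CellTiter-Glo so that cell viability, reflected by luminescence, could be recorded for p53RE-bla cells dosed 16 h with compounds under microsomal activation (HLM and NADPH).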

A short description of assay [9]: p53 small molecule agonists, cell-based qHTS assay with rat liver microsomes: qHTS cell viability counter screen (AID 1963580). Further: nearly all actives have a fitted effect of over 45% in size. The procedure, abridged: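 Viability is assessed in parallel with the p53 reporter read: HCT-116 p53RE-bla cells receive compounds plus rat microsomes and NADPH (0.5 mg/mL final apiece), incubate 16 h at 37 C, and then CellTiter-Glo luminescence is recorded.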

The nature of assay [10]: p53 small molecule agonists, cell-based qHTS assay: qHTS cell viability counter screen (AID 1963581). Further: nearly all actives have a fitted effect of over 45% in size. A digest of the protocol: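 Compounds are pinned onto HCT-116 p53RE-bla cells and left 16 h at 37 C. Following the reporter FRET read, ATP is quantified by CellTiter-Glo luminescence after 30 min at room temperature.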
Assay [11] addresses 5-hydroxytryptamine receptor 2A (Homo sapiens) (UniProt P28223). Description: 5-hydroxytryptamine receptor 2A (HTR2A) small molecule antagonists, cell-based qHTS assay (AID 1963586). Further: nearly all actives have a fitted effect of over 45% in size. A digest of the protocol:
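Antagonist-mode intracellular calcium assay: DOI (4 nM) added after 5 min compound pre-incubation at room temperature to dye-loaded HTR2A-CHO cells. Fluorescence followed for 3 min, sampled every second.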

The target is the same in assay [12]. Description: 5-hydroxytryptamine receptor 2A (HTR2A) small molecule agonists, cell-based qHTS assay (AID 1963587). Further: nearly all actives have a fitted effect of over 30% in size. The procedure, abridged: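 CHO cells stably expressing human HTR2A, plated 18 h, loaded with calcium dye 1 h at 37 C. Agonist mode: compounds added and intracellular calcium fluorescence recorded kinetically for 2 min at 1 sec intervals.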
Assay [13] has as its target Muscarinic acetylcholine receptor M1 (Homo sapiens) (UniProt P11229). Description: Cholinergic receptor muscarinic 1 (CHRM1) small molecule antagonists, cell-based qHTS assay (AID 1963588). Further: nearly all actives have a fitted effect of over 40% in size. Further: potency means the concentration at half of the fitted maximal effect. A digest of the protocol: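 CHRM1-CHO calcium-flux assay, antagonist mode. Cells were seeded 18 h, dye-loaded 1 h at 37 C and given compound for 5 min at RT, then acetylcholine was added at 50nM. FDSS fluorescence was read 3 min; 15 concentrations, three runs.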

For assay [14] the target is unchanged. Nature of the assay: Cholinergic receptor muscarinic 1 (CHRM1) small molecule agonists, cell-based qHTS assay (AID 1963589). Further: nearly all actives have a fitted effect of over 35% in size. A digest of the protocol: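 Stable CHRM1-CHO cells (human receptor) were incubated 18 h, dye-loaded for 1 h at 37 C and exposed to test compounds for agonist activity, with calcium-dependent fluorescence followed kinetically.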
The nature of assay [15]: cAMP Responsive Elements (CRE) small molecule antagonists, cell-based qHTS assay (AID 1963591; active means well fitted inhibition curve with a large enough effect in the signal ratio in the repeat runs, not every such curve was filed as active; the % refers to the signal ratio). A digest of the protocol: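 qHTS in CRE-bla HEK 293T cells: compound in DMSO, then 0.25 uM NKH477 (final), 3 h at 37 °C/5% CO2; beta-lactamase FRET read-out after 2 h substrate incubation.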
The target in assay [16] is Beta-2 adrenergic receptor (Homo sapiens) (UniProt P07550). Nature of the assay: Adrenergic beta2 receptor (ADRB2) small molecule antagonists, cell-based qHTS assay (AID 1963592). Further: series mostly up to about 92 µM; nearly all actives have a fitted effect of over 50% in size. The procedure, abridged:
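Cells (CHO, stable ADRB2 overexpression) incubated 18-20hr at 37C; compounds added from DMSO; agonist mix (1nM isoproterenol, 100uM IBMX, 25uM Ro-20-1724) added; 0.5hr RT; d2-cAMP and anti-cAMP-cryptate added; 1hr RT; 665/615 nm read.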

Assay [17] has as its target D(2) dopamine receptor (Homo sapiens) (UniProt P14416). Description: Dopamine D2 receptor (DRD2) small molecule agonists, cell-based qHTS assay (AID 1963594). Further: nearly all actives have a fitted effect of over 35% in size. The procedure, abridged: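 HEK293 cells stably expressing human DRD2, pre-treated with PDE inhibitor Ro20-1724 (0.1 mM final) and compound 10 min at room temperature, then stimulated with NKH477 (200nM […]) for 30 min. cAMP read by HTRF (665/620 nm).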

Assay [18] has the same target. Nature of the assay: Dopamine D2 receptor (DRD2) small molecule antagonists, cell-based qHTS assay (AID 1963595; active means well fitted inhibition curve with a large enough effect in the signal ratio in the repeat runs, with a control signal flat; the % refers to the signal ratio). The procedure, abridged: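 Cells were plated and grown for 24 h at 37 °C. Ro20-1724 (0.1 mM final) went in first, then compound for 10 min. NKH477 (200 nM) with quinpirole (12 nM) followed for 30 min at RT, then HTRF detection reagents for 1 h.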
The nature of assay [19]: cAMP Responsive Elements (CRE) small molecule agonists, cell-based qHTS assay (AID 1963590). A digest of the protocol: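 FRET-based beta-lactamase readout (LiveBLAzer B/G, 2 h RT) quantified CRE activation in HEK 293T CRE-bla cells after 3 h treatment with DMSO-dissolved compounds.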
Assay [20] can be described thus: p53 small molecule agonists, cell-based qHTS assay (AID 1963582; active means well fitted activation curve with a large enough effect in the signal ratio in the repeat runs, not every such curve was filed as active; the % refers to the signal ratio). The procedure, abridged:
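Agonist activity was scored from beta-lactamase FRET fluorescence in p53RE-bla cells treated 16 h at 37 C with compounds in DMSO, substrate incubation being 2 h at room temperature.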
On the % scale 0 is the no-effect control and ±100 the full control effect.

Sequence of Muscarinic acetylcholine receptor M1 (Homo sapiens) (P11229 whole entry, looked up): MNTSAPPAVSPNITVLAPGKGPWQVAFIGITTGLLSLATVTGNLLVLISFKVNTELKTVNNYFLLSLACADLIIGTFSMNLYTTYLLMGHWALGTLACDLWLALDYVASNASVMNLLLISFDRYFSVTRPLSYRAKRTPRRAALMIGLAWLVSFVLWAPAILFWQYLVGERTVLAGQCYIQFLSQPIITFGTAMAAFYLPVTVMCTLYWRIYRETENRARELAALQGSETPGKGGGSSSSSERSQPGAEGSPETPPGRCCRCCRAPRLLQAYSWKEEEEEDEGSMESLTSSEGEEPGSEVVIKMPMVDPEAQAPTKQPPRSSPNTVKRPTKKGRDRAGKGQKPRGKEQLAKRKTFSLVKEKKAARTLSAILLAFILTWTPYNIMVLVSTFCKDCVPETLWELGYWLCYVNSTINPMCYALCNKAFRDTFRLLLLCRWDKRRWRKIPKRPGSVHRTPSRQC
Sequence of 5-hydroxytryptamine receptor 2A (Homo sapiens) (P28223 whole entry, looked up): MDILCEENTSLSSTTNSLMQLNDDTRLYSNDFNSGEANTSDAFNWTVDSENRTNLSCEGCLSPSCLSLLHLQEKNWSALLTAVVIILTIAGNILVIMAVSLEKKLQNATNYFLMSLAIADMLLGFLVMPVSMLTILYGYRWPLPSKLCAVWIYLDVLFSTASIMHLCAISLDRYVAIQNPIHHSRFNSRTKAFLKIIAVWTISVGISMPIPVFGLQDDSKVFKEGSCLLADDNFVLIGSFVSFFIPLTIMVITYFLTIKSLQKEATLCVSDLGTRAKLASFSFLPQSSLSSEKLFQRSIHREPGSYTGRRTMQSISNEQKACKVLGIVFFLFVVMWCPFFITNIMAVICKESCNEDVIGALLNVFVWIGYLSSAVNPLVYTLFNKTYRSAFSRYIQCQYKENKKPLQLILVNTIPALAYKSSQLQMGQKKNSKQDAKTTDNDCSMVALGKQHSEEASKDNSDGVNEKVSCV
Sequence of Gonadotropin-releasing hormone receptor (Homo sapiens) (P30968 whole entry, looked up): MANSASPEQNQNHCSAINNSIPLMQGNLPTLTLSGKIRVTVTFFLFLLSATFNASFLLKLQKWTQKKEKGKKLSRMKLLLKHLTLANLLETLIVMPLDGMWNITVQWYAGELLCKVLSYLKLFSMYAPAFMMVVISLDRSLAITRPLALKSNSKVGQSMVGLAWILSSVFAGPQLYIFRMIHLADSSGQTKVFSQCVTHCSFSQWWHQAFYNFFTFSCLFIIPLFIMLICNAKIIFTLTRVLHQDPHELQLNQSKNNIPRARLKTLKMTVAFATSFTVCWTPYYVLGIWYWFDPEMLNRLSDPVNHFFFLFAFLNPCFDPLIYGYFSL
Sequence of D(2) dopamine receptor (Homo sapiens) (P14416 whole entry, looked up): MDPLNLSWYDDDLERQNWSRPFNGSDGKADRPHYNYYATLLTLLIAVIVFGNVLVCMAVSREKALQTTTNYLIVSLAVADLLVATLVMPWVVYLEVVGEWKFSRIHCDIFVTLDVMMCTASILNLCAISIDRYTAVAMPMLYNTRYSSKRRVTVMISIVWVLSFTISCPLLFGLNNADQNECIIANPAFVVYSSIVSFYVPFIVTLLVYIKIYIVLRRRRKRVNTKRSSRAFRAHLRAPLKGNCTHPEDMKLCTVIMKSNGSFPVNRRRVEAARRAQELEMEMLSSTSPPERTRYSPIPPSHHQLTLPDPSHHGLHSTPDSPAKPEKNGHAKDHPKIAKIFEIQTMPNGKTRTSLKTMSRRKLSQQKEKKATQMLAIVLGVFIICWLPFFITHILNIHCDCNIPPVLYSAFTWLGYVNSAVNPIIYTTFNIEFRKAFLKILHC
Sequence of KiSS-1 receptor (Homo sapiens) (Q969F8 whole entry, looked up): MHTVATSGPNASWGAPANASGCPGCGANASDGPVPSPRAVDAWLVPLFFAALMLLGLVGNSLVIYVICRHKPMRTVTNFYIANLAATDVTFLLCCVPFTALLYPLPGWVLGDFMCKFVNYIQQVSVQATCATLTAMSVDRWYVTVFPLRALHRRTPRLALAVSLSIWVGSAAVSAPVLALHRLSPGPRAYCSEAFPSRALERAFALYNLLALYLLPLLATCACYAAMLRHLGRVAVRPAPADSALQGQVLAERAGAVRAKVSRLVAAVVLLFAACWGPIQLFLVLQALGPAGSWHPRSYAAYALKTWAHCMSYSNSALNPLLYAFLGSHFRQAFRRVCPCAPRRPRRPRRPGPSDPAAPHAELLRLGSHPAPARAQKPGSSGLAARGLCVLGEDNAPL
Sequence of Beta-2 adrenergic receptor (Homo sapiens) (P07550 whole entry, looked up): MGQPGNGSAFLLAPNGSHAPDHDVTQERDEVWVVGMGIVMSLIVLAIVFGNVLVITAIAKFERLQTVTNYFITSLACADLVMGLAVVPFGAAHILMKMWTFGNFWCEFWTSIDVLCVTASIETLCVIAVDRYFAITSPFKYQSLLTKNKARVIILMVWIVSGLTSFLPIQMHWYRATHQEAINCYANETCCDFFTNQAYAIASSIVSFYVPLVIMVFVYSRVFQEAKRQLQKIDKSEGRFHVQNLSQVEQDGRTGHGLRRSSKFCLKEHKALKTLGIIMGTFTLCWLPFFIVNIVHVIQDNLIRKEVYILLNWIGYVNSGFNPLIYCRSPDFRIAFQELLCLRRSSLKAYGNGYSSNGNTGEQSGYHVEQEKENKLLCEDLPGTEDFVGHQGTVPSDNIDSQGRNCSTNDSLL

With `Cc1ccc2nc3sc(=O)sc3nc2c1`, the results for the Potency in assay [1] and in [2] were 3.66 µM (active) and 1.64 µM (active), respectively. The activity change in [3] is -0.0057% [at 11.8 µM, stronger effect = higher value]. The activation in assay [4] was -1.66% [at 15.8 µM]; in [5], -0.174% [at 11.8 µM]; in [6] it was 12.4% [at 13.5 µM]; in [7] it was 0.351% [at 13.6 µM]; in [12] it was -3.01% [at 15.9 µM]; in [14], -0.991% [at 15.8 µM]. Further, the activation in assay [17] is 1.16% [at 19 µM]. For the same compound, the activity change, negative = cytotoxicity in assay [8] is 4.93% [at 13.5 µM]; in [9] it was -3.16% [at 13.5 µM]; in assay [10] it was -2.54% [at 13.5 µM]. Besides, the figures for the activity, negative = inhibition in assay [11] and in assay [13] were 8.83% [at 12.7 µM] and 5.56% [at 12.6 µM], respectively. In addition, the activity change, negative = inhibition in [15] was 1.33% [at 18.9 µM]; in [16], -4.14% [at 19 µM]; in [18], 0.198% [at 18.9 µM].
Take `CC(Cc1ccc(C(C)(C)C)cc1)CN1C[C@@H](C)O[C@@H](C)C1` (stereo partly specified): the Potency entry in [1], in assay [3], in assay [4], in assay [5], in assay [6] and in assay [7] was “inactive” in each case. Further, the Potency entry in [8], in assay [9], in assay [10], in assay [12], in assay [14] and in [19] was “inactive” each time. The Potency entry in assay [15] and in assay [16] was “inactive” each time. For the same compound, the Potency in assay [2] is 61.1 µM (active); in assay [13] it was 37.5 µM (active).
For `CC(Oc1ccc(Oc2ncc(C(F)(F)F)cc2Cl)cc1)C(=O)O` (stereo unspecified), the Potency entry in [1], in assay [2], in assay [3], in assay [4], in [5] and in [6] was “inactive” throughout. Moreover, the Potency entry in assay [7], in assay [8], in assay [9], in assay [10], in assay [12] and in assay [13] was “inactive” in each case. Moreover, the Potency entry in assay [16], in assay [17] and in assay [18] was “inactive” each time.
As for `CCCCS(=O)(=O)Cl`, the Potency entry in assay [1], in [2], in assay [3], in assay [4], in [5] and in assay [6] was “inactive” in each case. Also, the Potency result in assay [7], in [8], in assay [9], in assay [20], in assay [11] and in [12] was “inactive” in each case. For the same compound, the Potency result in [13], in [19], in assay [15], in assay [16], in assay [17] and in [18] was “inactive” in each case.
On to `O=C(O)c1cc(I)cc(I)c1I`, for which the Potency entry in [1], in assay [2], in assay [3], in assay [4], in [5] and in assay [6] was “inactive” throughout. Moreover, the Potency result in [7], in assay [8], in assay [9], in assay [10], in [11] and in [12] was “inactive” each time. The Potency entry in assay [13], in assay [16], in assay [17] and in assay [18] was “inactive” in each case.
Take `CCN[C@@H](C)Cc1ccccc1`: the Potency result in assay [1], in [2], in [3], in [4], in [5] and in assay [6] was “inactive” each time. The Potency result in assay [7], in assay [8], in assay [9], in [20], in assay [11] and in assay [12] was “inactive” in each case. The Potency result in assay [13], in assay [14], in [19], in [15], in [16] and in assay [17] was “inactive” throughout. Also, in [18], the Potency result is “inactive”.
`C[C@]12CC[C@H]3[C@@H](CCC4=CC(=O)CC[C@@]43C)[C@@H]1CC[C@@H]2C(=O)O`: the Potency entry in [1], in assay [2], in [3], in assay [4], in assay [5] and in [6] was “inactive” each time. Besides, the Potency entry in assay [7], in [8], in assay [9], in [20], in assay [11] and in assay [12] was “inactive” each time. For the same compound, the Potency entry in assay [13], in assay [14], in [16] and in [18] was “inactive” throughout.
As to `COC(=O)C(C)Oc1ccc(Oc2ccc(Cl)cc2Cl)cc1` (stereo unspecified), the Potency entry in assay [1], in [2], in assay [3], in [4], in [5] and in [6] was “inactive” throughout. The Potency entry in assay [7], in assay [8], in assay [9], in assay [10], in assay [11] and in assay [12] was “inactive” each time. Also, the Potency entry in assay [14], in assay [19], in assay [15], in assay [16], in assay [17] and in assay [18] was “inactive” throughout.
